Screens deposited in PubChem BioAssay by National Center for Advancing Translational Sciences (NCATS).
KDM5B inhibitor – KDM5B demethylase inhibition; KDM5B demethylase, FDH-coupled NADH fluorescence (FDH is formaldehyde dehydrogenase); AID 1347165; Potency, µM (top dose mostly 57.7 µM), hits mostly inhibitors; 220,000 compounds, 2.6% hits; active = well fitted inhibition curve with a large enough effect; also: nearly all actives have a fitted effect of over 70% in size
Target sequence (Q9UGL1 whole entry, looked up): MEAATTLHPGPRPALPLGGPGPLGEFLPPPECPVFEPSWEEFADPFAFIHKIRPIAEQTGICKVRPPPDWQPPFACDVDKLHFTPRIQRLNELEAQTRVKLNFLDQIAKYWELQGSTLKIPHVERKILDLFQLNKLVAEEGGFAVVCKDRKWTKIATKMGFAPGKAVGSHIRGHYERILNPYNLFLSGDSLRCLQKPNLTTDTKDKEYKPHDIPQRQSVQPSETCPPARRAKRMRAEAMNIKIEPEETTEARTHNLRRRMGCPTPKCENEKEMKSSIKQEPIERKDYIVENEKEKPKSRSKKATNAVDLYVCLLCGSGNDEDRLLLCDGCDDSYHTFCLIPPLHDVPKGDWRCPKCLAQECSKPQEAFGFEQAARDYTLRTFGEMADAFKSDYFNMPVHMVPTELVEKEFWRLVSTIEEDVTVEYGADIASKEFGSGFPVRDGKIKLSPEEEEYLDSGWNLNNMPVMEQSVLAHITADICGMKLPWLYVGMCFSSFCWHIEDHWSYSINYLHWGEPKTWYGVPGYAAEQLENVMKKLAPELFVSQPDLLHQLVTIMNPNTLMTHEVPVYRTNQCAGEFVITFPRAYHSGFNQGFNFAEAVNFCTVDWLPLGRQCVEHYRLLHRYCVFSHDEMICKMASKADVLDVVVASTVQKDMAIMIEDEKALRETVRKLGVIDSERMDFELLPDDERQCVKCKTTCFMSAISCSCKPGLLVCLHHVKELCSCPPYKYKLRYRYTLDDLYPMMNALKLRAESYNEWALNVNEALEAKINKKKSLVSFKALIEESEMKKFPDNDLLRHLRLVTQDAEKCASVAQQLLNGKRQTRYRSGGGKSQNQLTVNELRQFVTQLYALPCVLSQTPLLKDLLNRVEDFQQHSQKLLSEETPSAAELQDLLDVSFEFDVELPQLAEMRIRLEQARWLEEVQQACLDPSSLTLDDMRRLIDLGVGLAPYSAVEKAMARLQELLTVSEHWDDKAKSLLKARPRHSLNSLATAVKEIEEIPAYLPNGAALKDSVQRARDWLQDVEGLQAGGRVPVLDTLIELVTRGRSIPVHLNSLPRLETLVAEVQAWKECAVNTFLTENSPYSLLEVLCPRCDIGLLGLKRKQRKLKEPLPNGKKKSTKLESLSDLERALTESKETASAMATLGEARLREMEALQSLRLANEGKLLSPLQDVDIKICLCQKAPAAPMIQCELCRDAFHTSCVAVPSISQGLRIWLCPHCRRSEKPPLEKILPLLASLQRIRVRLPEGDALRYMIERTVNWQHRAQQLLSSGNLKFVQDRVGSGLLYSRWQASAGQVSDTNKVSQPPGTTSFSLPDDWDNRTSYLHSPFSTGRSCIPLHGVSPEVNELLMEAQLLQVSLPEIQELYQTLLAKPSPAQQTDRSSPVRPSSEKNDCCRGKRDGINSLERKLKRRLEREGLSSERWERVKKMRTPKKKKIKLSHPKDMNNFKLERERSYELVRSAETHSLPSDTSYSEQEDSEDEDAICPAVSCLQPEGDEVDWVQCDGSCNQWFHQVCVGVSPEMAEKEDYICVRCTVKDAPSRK
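KDM5BΔAP (200 nM final) in 50 mM HEPES pH 7.5, 0.01% Tween-20 was preincubated 10 min at RT with compound over a concentration range. Substrate mix (H3K4me3 12.5 µM, α-KG 25 µM, Fe²⁺, ascorbate, NAD⁺, FDH) was added, and NADH fluorescence change over 30 min gave dose-response curves.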
Large screens that a line does not name were inactive. The full list was thinned out, with hits kept by preference.

O=C1c2cc(N3CCOCC3)nc(-c3ccccc3)c2CN1Cc1ccccc1	KDM5B inhibitor 32µM
COC(=O)c1ccc(NC(=O)CSc2nnc(-c3ccccc3OC)n2-c2ccccc2)cc1	none
C=C(C)Cn1c(-n2nc(C)c(C)c2C)nc2c1c(=O)n(CCN1CCOCC1)c(=O)n2C	none
Cc1ccc(-c2noc([C@@H]3Cc4nc[nH]c4CN3Cc3ccc(N(C)C)cc3)n2)cc1	none
O=C(NCc1ccccn1)c1ccc(C2CCCCC2)cc1	none
COC(=O)C1(NC(=O)CSc2ccccc2Cl)CCCCC1	none
COC(=O)CNC(=O)c1ccc2nccn2c1	KDM5B inhibitor 112µM
Cc1csc(NC(=O)c2cnc3c(c2)N(C(=O)Cc2ccc(C(C)C)cc2)CCC3)n1	KDM5B inhibitor 32µM
CC(=O)Nc1cc(-c2cn(C)c(=O)n3cc(CN4CC[S+](=O)([O-])CC4)nc23)ccn1	KDM5B inhibitor 35µM
COc1cccc(NC(=O)c2ccc(-c3nc(COc4ccc(C)cc4)c(C)o3)cc2)c1	none
COCC(C)NC(=O)c1cn(C)nc1-c1ccc2c(c1)OCCCO2 (stereo not given)	none
CC12CC3CC(C)(C1)CC(NC(=O)c1cccc4c(Br)cccc14)(C3)C2	none
Cc1noc(C)c1CCC(=O)NC(c1cnn(C)c1)C1CC(O)C1 (stereo not given)	none
O=C(Nc1ncc(-c2cccc(F)c2)c2c1OCC2)c1cccnc1	none
Cc1ccc(CNC(=O)c2noc(-c3ccc(C)cc3)n2)cc1	none
Cn1c(=O)c2c(ncn2CC(=O)Nc2ccccc2Cl)n(C)c1=O	none
Cc1cc2nc3n(c(=O)c2n1CC(=O)Nc1ccc(Cl)cc1F)CCCC3	none
O=C(Nc1ccc(Cl)cc1Cl)c1cccn2cncc12	none
C=C(C)CN1CCN(c2nc3c(c(=O)[nH]c(=O)n3C)n2Cc2cccc(Cl)c2)CC1	none
COc1ccc(NC(=O)C2CCCN(c3cnccn3)C2)c(OC)c1 (stereo not given)	none
CC1(C(=O)NCCN2CCOCC2)CCCc2cnc(NCc3ccccc3)nc21 (stereo not given)	KDM5B inhibitor 35µM
Cc1cnc(C(=O)N[C@@H]2CN(c3ccncn3)C[C@H]2CN(C)C)cn1	none
Cc1nc(-c2ccccc2)ncc1C(=O)O	none
Cc1ccsc1-c1[nH]nc2ncc(-c3cccc(CO)c3)nc12	none
CCCCCCCn1c(Br)nc2c1c(=O)n(C)c(=O)n2C	none
COc1ccc2cc(-c3nc(-c4cccc(OC)c4OC)no3)c(=O)oc2c1	none
O=C(Cc1c[nH]c2ncc(-c3cccc(CO)c3)cc12)NCc1cccnc1	KDM5B inhibitor 31.6µM
O=C(Cc1ccccc1)N1CCCC2(CC(c3ccccn3)=NO2)C1 (stereo not given)	none
O=C(Nc1nc2ccccc2s1)c1ccc2c(c1)OCCN(CCC(F)(F)F)C2	KDM5B inhibitor 31.6µM
Cc1noc(-c2cccc(F)c2)c1C(=O)NCCCc1ccccc1	none
COc1ccc2c(c1)CN(CC1CCCCC1)CC[C@H]1COC(=O)N21	none
Cn1cnc2cc(-c3ccccc3)cc(C(=O)NCc3cccnc3)c21	KDM5B inhibitor 32µM
Cc1cccc(C)c1Nc1c(-c2ccccc2O)nc2cnccn12	none
CN(C)C[C@@H]1CN(Cc2ccccn2)C[C@H]1NC(=O)c1c[nH]c2ccccc12	none
CCc1ccc(C(=O)c2cnc3cc(OC)c(OC)cc3c2N2CCOCC2)cc1	none
COc1ncccc1CN1CCCC12Cc1ccccc1CNC2=O (stereo not given)	none
COc1ccc(C(=O)Nc2ccc3oc(-c4cccc(I)c4)nc3c2)cc1	none
Cc1ccc(-c2ccc(OC(=O)c3ccccc3I)c(C)c2)cc1	none
O=C(NCc1ccccn1)c1ccc(-c2ccc(N3CCCCC3)nc2)cc1	KDM5B inhibitor 16µM
Cc1ccc(S(=O)(=O)N(C)C)cc1NC(=O)COc1ccc2cc(Br)ccc2c1	none
C#CCNC(=O)c1cc(C(C)(C)C)c2cccn2n1	none
COc1ccc(-c2nc3c(c(=O)[nH]2)CCN(C(=O)COc2ccccc2C)C3)cc1	KDM5B inhibitor 25.1µM
O=C(Cn1ccn2nc(-c3ccc(F)cc3)c(CO)c2c1=O)N1CCCCCC1	none
Cc1ccccc1-n1nc(CO)c(C(=O)NCc2cccnc2)n1	none
CCOC(=O)C(NC(=O)Cc1c[nH]c2ccccc12)C(=O)OCC	none
CC(=O)Nc1ccc(-c2csc(NC(C)(C)C)n2)c(F)c1	none
O=C(N1CCCCC1)N1CCN(Cc2nc(C3CC3)no2)CC1	none
COc1cc2c(cc1OC)C(C[C@H]1CN(C(=O)N3CCOCC3)CC[C@H]1CC(=O)O)=NCC2	none
O=C(/C=C/c1cccc([N+](=O)[O-])c1)OCCCC(=O)c1ccc(F)cc1	none
CCCCOc1ccc(NC(=O)Cc2ccccc2)c2cccnc12	none
CCCc1noc(-c2cccn3c(CNC(=O)c4ccco4)nnc23)n1	KDM5B inhibitor 25µM
COc1ccc(-c2ocnc2C(=O)N2CCN(Cc3cccnc3)CC2)cc1	none
CCCNC(=O)C(C)NC(=O)CSc1ccc(NC(C)=O)cc1 (stereo not given)	none
O=C(O)C/C(=C/c1ccc(Br)cc1)c1nc2ccccc2s1	none
COc1cc(C#N)ccc1OCC(=O)c1ccc2c(c1)OCCCO2	none
O=C(Nc1ncc(Cc2cccc(C(F)(F)F)c2)s1)C1=Cc2ccccc2OC1	none
COc1cc(/C=N/O)ccc1OCc1c(Cl)cccc1Cl	none
C=C(C)Cn1c(N2CCN(c3cccc(Cl)c3)CC2)nc2c1c(=O)[nH]c(=O)n2C	none
CN(C)C[C@@H]1CN(Cc2cccnc2)C[C@H]1NC(=O)c1cc2ccccc2[nH]1	KDM5B inhibitor 28µM
CC(C)C(=O)N1CCC(COc2ccc3c(cnn3CC[S+](C)(=O)[O-])c2)CC1	none
CC(OC(=O)c1cc(=O)c2ccccc2o1)C(=O)Nc1cccc(C(F)(F)F)c1 (stereo not given)	none
COCC(=O)Nc1ccc(-c2noc([C@@H]3CCCN3Cc3ccc(NC(C)=O)cc3)n2)cn1	none
Cc1cc2c(c(=O)n1CCN(C)C)C(c1ccc(Cl)cc1Cl)C(C#N)=C(N)O2 (stereo not given)	none
O=C(CC[C@@H]1CNC(=O)[C@@H]2C[C@H](NCc3ccccc3)CN12)NCc1ccc(F)cc1	none
CN1CCN(Cc2cn3c(=O)n(C)cc(-c4cccc(OC(F)(F)F)c4)c3n2)CC1	none
Cc1cc(C(=O)NCC2Cn3cccc3CN2Cc2ccccc2)n[nH]1 (stereo not given)	KDM5B inhibitor 32µM
Cc1c(-c2ccccc2)oc2c(C(=O)NC(C)c3ccccc3)cccc2c1=O (stereo not given)	none
Cc1cccc(NC(=O)CNC(=O)CCc2ncc(-c3ccccc3F)o2)c1C	none
CCc1nnc(NC(=O)c2cc(=O)[nH]c3ccccc23)s1	none
O=C(NCc1cc2n(n1)CCCNC2)c1ccc(Cn2cnnn2)cc1	none
O=C(Nc1ccc(Cl)cc1Cl)c1cnc2ccccc2n1	none
O=C(NCC1CCOCC1)Nc1ccc(F)cc1	none
COc1ccc2cc(CNC3CCCc4ccccc43)ccc2c1 (stereo not given)	none
N#Cc1ccc(C(=O)Nc2ccc(Cl)c(-c3nc4ncccc4o3)c2)c(F)c1	none
Cc1ccc(CNC(=O)c2cc(-c3ccc(Cl)cc3)on2)cc1	none
COc1ccc(CN2CCc3nc(C(=O)NCc4ccncc4)oc3CC2)cc1	none
Cn1ccc2c(C(=O)NCc3cccnc3)nc(-c3cccc(O)c3)cc21	KDM5B inhibitor 40µM
CCOCC(=O)N1CCC(N2CC(OCC3CC3)C23CCCCC3)CC1 (stereo not given)	none
CCOCCOC(=O)c1nc2ccccc2nc1NCCc1ccc(OC)c(OC)c1	none
COc1ccc(NC(=O)c2cccs2)cn1	none
CCCCc1nnc(NC(=O)CCc2c[nH]c3ccccc23)s1	none
Cc1ccc2oc(C(=O)N(C)CC(=O)Nc3ccccc3Br)cc(=O)c2c1	none
